# TDP-43 rescue = TDP-43 toxicity inhibition in yeast; yeast TDP-43 toxicity rescue, BacTiter-Glo growth, 24 h; Potency, µM (top dose mostly 46.1 µM), actives largely listed as activators; 0.45% of 45,000 active; active = well fitted activation curve with a large enough effect; also: 0% is about no effect; nearly all actives have a fitted effect of over 55% in size
#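 TDP-43-expressing yeast, pregrown in raffinose, seeded at OD600 0.02 in galactose medium with compound for 24 hr at 30 deg C. Growth read by BacTiter-Glo luminescence, so rescue of toxicity appears as activation.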
# * = called active by the depositor; i = inactive. Many of the other results were omitted from the sample, so hits are more common in it than they were. Potency is read from the fitted curve at half-maximal effect.
SMILES,TDP-43 rescue
O=C(CN1CCCC1)Nc1nc(-c2ccc3c(c2)CCN3C(=O)c2ccccc2F)cs1,i
Cc1ccc(/C=C/C(=O)OCn2nnc3ccccc3c2=O)o1,14.1µM*
O=C(O)/C(=C\c1ccccc1OC(F)F)Sc1nnc(-c2ccc(F)cc2)o1,i
O=[N+]([O-])c1ccccc1CNc1ccc(F)c(Cl)c1,15.8µM*
C=CCN=c1scc(-c2ccc(F)cc2)n1/N=C/c1ccccn1,11.2µM*
Cc1ccc(-n2nnnc2SCC(=O)NNC(=O)c2ccc([N+](=O)[O-])cc2)cc1,i
C#CCOc1nc(Nc2cccc([N+](=O)[O-])c2)nc(OCC#C)n1,i
Cc1cc2oc(=O)sc2cc1NS(=O)(=O)c1ccccc1,i
O=C(Nc1ccccc1)N(O)c1ccc(Cl)cc1,i
N/C(=N\OC(=O)COc1ccc(Cl)cc1Cl)c1cccnc1,i
CC(C)(C)c1cc(C(=O)N/N=C/c2ccccc2O)n(-c2ccccc2)n1,i
O=S(=O)(NCCc1csc(-c2ccccc2)n1)c1ccc2c(c1)OCCO2,17.8µM*
Cc1ccc(NC(=O)c2n[nH]c(=O)c3ccccc23)cc1S(=O)(=O)N1CCOCC1,i
COc1cccc(OC)c1OCCCOc1ccc(C)cc1Br,i
NS(=O)(=O)c1ccc(Sc2ccc3ccccc3c2)nc1,i
CN=c1scc(-c2ccccc2F)n1/N=C/c1ccc[nH]1,i
Cc1cc(/C=C(\C#N)C(=O)N2CCCCC2)cc(C)c1O,i
Cc1noc(C)c1COC(=O)/C=C/c1ccc(Cl)cc1,i
COc1cc(OC)cc(C(=O)N2CCC(N3CCN(c4ccccc4OC)CC3)CC2)c1,i
Cc1ccccc1S(=O)Cc1ccc(C(=O)N2CCN(c3cccc(C)c3C)CC2)o1 (stereo not drawn),20µM*
Cc1ccccc1Nc1nnc(SCC(=O)NCc2cccs2)s1,i
COc1cc(/C=C/C(=O)c2ccc3c(c2)OCCO3)cc(Br)c1OCC(=O)N(C)C,15.8µM*
Cc1ccc(NC(=O)[C@@H]2CCCN2S(=O)(=O)c2ccccc2F)cc1,i
COc1cccc2cc(C(C)N(CCCN3CCOCC3)C(=S)Nc3cc(C)cc(C)c3)oc12 (stereo not drawn),i
CN(N=Nc1cccc([N+](=O)[O-])c1)c1ccccc1,i
SMILES,TDP-43 rescue
Cc1ccc(-c2noc(CN(C(=O)c3ccc4c(c3)OCO4)C(C)C)n2)cc1,i
COc1ccc(Br)cc1C(=O)Nc1ccc(N2CCCC2)cc1,i
Cc1ccc(C(=O)N2CCN(S(=O)(=O)c3cc(Br)ccc3Br)CC2)o1,14.1µM*
COc1cc(NC(=O)COc2ccc(-n3cnnn3)cc2)cc(OC)c1OC,i
O=C(COC(=O)c1n[nH]c2ccccc12)Nc1ccccc1F,i
Cc1cc(C)c(S(=O)(=O)N2CCN(C(=O)c3cc4ccccc4o3)CC2)c(C)c1,i
Cc1onc(-c2ccccc2)c1C(=O)N1CCN(S(=O)(=O)c2ccccc2Br)CC1,i
Cc1cc2ccccn2c1C(=O)c1ccc(C#N)cc1,i
S=C(Nc1ccc(Cl)cc1)c1nc2ccccc2[nH]1,10µM*
CC1CCCCC1NC(=S)NC(=O)c1ccccc1Br (stereo not drawn),i
O=C(COC(=O)c1ccc(Br)cc1)NCC1CCCO1 (stereo not drawn),i
CCOc1ccc(NC(=S)NCc2nc3ccccc3[nH]2)cc1,i
Cc1cc(O)c(CN2CCN(c3ccccc3)CC2)c2oc(=O)cc(C)c12,i
Cc1cc(C)nc(NS(=O)(=O)c2ccc(NC(=O)C3CC3)cc2)n1,i
CC(C)Cc1nnc(NC(=O)CCNC(=O)c2ccco2)s1,i
COc1ccc(Cc2nc3c4cnn(-c5ccccc5F)c4ncn3n2)cc1,i
Cn1cc(CN(Cc2ccccc2)C[C@@H]2CCC(=O)N2)c(-c2ccccc2F)n1,i
COc1cccc(C(=O)NCCCNC(=O)c2ccccn2)c1,i
O=C(C[n+]1cc(Br)cc(Br)c1)c1ccc(Cl)cc1,i
Cn1nnnc1N=N/C(=N/Nc1ccccc1)c1ccccc1,6.31µM*
O=C(NCc1cccc(Cl)c1)c1ccc(-c2cccnc2)c2ccoc12,14.1µM*
c1ccc(-c2cc3nc(NCc4cccs4)ccn3n2)cc1,i
COc1cccc(NC(=O)COC(=O)CCSc2ccccc2)c1,i
O=c1c2cnn(-c3ccccc3)c2ncn1Cc1ccccn1,i
CC(C)CNC(=O)c1c(F)c(F)c(F)c(F)c1F,i
